These results are taken from PubChem BioAssay (EPA / NIEHS).

Records with an inconclusive call do not appear. Calls of active or inactive are those of the source. The calls were made as follows: active = hit-call score of the fitted dose curve at least 0.9, where 1 is the maximum; inconclusive = response in the unintended direction; inactive = score below 0.9.

The target in the assay is Bile acid receptor (Homo sapiens) (UniProt Q96RI1). As to the kind of experiment: ATG_FXR_TRANS: Attagene TRANS-FACTORIAL HepG2 Assay for Farnesoid X Receptor (FXR) (AID 2282979).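 Also: hits raise reporter mRNA above DMSO so AC50 marks FXR activation.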 The settings on record: HepG2 Attagene TRANS FXR-GAL4 reporter transcription. In short, it runs like this: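 HepG2 cells were transiently transfected with GAL4-UAS reporters driven by chimeric NR-Gal4 proteins and dosed for 24 h. Reporter mRNA was quantified by RT-PCR, fluorescent labelling, HpaI digestion and capillary electrophoresis, with gain of signal scored versus DMSO.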
Chain of Bile acid receptor (Homo sapiens) (Q96RI1 whole entry, looked up, the tested form may be a part): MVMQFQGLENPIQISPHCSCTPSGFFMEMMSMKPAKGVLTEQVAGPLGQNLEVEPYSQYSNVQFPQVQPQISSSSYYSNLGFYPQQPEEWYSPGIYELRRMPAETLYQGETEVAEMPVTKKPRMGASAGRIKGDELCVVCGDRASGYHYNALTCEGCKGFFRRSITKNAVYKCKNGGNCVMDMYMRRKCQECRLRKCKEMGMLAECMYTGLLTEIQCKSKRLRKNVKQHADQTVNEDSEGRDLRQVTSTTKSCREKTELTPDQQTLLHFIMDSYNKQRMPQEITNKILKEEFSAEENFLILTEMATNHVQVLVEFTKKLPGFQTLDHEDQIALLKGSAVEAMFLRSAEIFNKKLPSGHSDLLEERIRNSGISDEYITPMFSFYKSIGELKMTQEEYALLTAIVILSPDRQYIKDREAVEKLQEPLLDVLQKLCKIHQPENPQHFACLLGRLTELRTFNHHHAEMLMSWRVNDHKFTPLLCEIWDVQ
As to `CC1CNCC(C)O1` (configuration not stated), the call was inactive.

Consider `CCOC(=O)CN[C@@H](C(=O)N1CC[C@H]1C(=O)NCc1ccc(/C(N)=N/O)cc1)C1CCCCC1`, for which the call was inactive.

On to `CCCCCCc1ccc(N)cc1`, for which the result was inactive.

As for `O=C1c2ccc(O)c(O)c2C(=O)c2c(O)ccc(O)c21`, the call was inactive.

`CC1=NN(c2ccccc2)C(=O)C1`: the outcome was inactive.

Turning to `FC(F)(F)C(F)(F)C(F)(F)C(F)(F)I`, the result was inactive.

Regarding `Cc1[nH]nc2c1N=C(c1ccccc1Cl)c1cc([N+](=O)[O-])ccc1N2`, the compound was classed as inactive.

`Nc1ccn([C@@H]2O[C@H](CO)[C@@H](O)C2O)c(=O)n1` (some centres not stated): the outcome was inactive.

`CN(C)c1ccc(C(=C2C=CC(=[N+](C)C)C=C2)c2ccccc2)cc1`: the outcome was inactive.

For `CCCCCCCCCCCCCCCCCC[N+](C)(C)Cc1ccccc1`, the call was inactive.

On to `CCCCN(C)C`, for which the compound was classed as inactive.

With `CCC(=O)C=Cc1ccc(OC)cc1`, the outcome was inactive.

For `O=P(O)(O)CCC(F)(F)C(F)(F)C(F)(F)C(F)(F)C(F)(F)C(F)(F)C(F)(F)C(F)(F)F`, the outcome was inactive.

With `CC(C)CCOCCC(C)C`, the compound was called inactive.

With `CC(C)(C)C1CCCCC1O` (configuration not stated), the outcome was inactive.

On to `O=S(=O)(O)c1ccccc1`, for which the compound was classed as inactive.

For the compound `O=C(O)CN(CCCN(CC(=O)O)CC(=O)O)CC(=O)O`, the result was inactive.

As for `Brc1cc(Br)c(Oc2c(Br)cc(Br)c(Br)c2Br)cc1Br`, the compound was classed as inactive.

For `Brc1ccc(Oc2ccc(Br)cc2Br)cc1`, the result was inactive.

Regarding `CCc1cccc(CC)c1NC(=O)C(=O)O`, the call was inactive.

For the compound `CC(C)(C)c1ccc(O)c(O)c1`, the compound was classed as inactive.

Consider `O=C(F)C(F)(F)C(F)(F)C(F)(F)C(F)F`, for which the call was inactive.

For `NNC(=O)CCCCC(=O)NN`, the call was inactive.

With `COCN(COC)c1nc(N(COC)COC)nc(N(COC)COC)n1`, the compound was called inactive.

In the case of `FC(F)(F)N1C(F)(F)C(F)(F)OC(F)(F)C1(F)F`, the result was inactive.

As for `Cc1cc(C(C)(C)C)c(O)c(C(C)(C)C)c1`, the call was inactive.

With `Cc1cc(Cc2cc(C)cc(C(C)(C)C)c2O)c(O)c(C(C)(C)C)c1`, the compound was called inactive.

For the compound `Cc1ccc2ccc3ccc(C)cc3c2c1`, the call was inactive.

For the compound `COc1cc(OC)nc(NC(=O)NS(=O)(=O)Nc2ccccc2C(=O)N(C)C)n1`, the compound was called inactive.

For the compound `O=C(CC(=O)C(F)(F)C(F)(F)C(F)(F)F)c1cccs1`, the result was inactive.

`Cc1ccccc1OCC(=O)O`: the call was inactive.

Consider `O=C(O)CCC(F)(F)C(F)(F)C(F)(F)C(F)(F)C(F)(F)C(F)(F)F`, for which the compound was classed as inactive.

Regarding `C=CC(F)(F)C(F)(F)C(F)(F)C(F)(F)F`, the compound was called inactive.

As to `Oc1c(Cl)cc(Cl)cc1Sc1cc(Cl)cc(Cl)c1O`, the outcome was inactive.

With `O=C(Nc1ccc(Cl)c(Cl)c1)c1cc(Cl)cc(Cl)c1O`, the AC50 (commonly the concentration giving half of the maximal activity seen) was 3.82 µM (active).

As to `OCC1CCC(CO)CC1` (configuration not stated), the compound was classed as inactive.

For the compound `C[N+](C)(CCCNS(=O)(=O)CCC(F)(F)C(F)(F)C(F)(F)C(F)(F)C(F)(F)C(F)(F)F)CC(=O)[O-]`, the call was inactive.
